Lassa entry inh: inhibitors of Lassa virus binding or cell entry | Lassa virus pseudotype entry inhibition, cell reporter | Potency, µM (doses to about 37.9 µM), inactives show top-dose activity change, negative = inhibition, actives largely listed as inhibitors | 300,000 compounds, 1.2% hits; calls by dose curve; tested in HEK293 cells; further: potency means the concentration at half of the fitted maximal effect; on the % scale 0 is the no-effect control and ±100 the full control effect; nearly all actives have a fitted effect of over 50% in size
MARV entry inh: blocks Marburg virus binding to or entry into cells; Marburg virus pseudotyped entry inhibition, cell reporter; Potency, µM (top dose mostly 37.8 µM), without a hit: top-dose activity change, negative = inhibition, actives largely listed as inhibitors; 300,000 compounds, 1.8% hits; AID 540276; calls by dose curve; tested in HEK293 cells; further: potency means the concentration at half of the fitted maximal effect; on the % scale 0 is the no-effect control and ±100 the full control effect
AMA1-RON2 inh: inhibitors of Plasmodium falciparum AMA1-RON2 interaction; AlphaScreen AMA1-biotinylated RON2 peptide binding; Potency, µM (highest dose often 58.2 µM), for inactives: top-dose activity change, negative = inhibition, hits mostly inhibitors; 360,000 compounds, 0.2% hits; AID 720542; active means well fitted inhibition curve with a large enough effect; inconclusive means small, poorly fitted or top-dose-only effect; inactive means no such curve, though single readings can be large or run the other way;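 further: potency means the concentration at half of the fitted maximal effect; 0% = vehicle wells and -100% = peptide control; nearly all actives have a fitted effect of over 45% in size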
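AMA1 (3D7) with his tag at 25 nM final met compounds first, then biotinylated RON2 peptide at 25 nM; detection used donor plus acceptor beads, 10 µg/mL apiece, read by AlphaScreen after 30 min at room temperature.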
Shiga inhibitor: blocks Shiga toxin action in Vero cells. Vero cells, Shiga toxin protein synthesis inhibition reporter. inhibition, % at 38.7 µM. 290,000 compounds, 9.2% hits. AID 2315; in the data active means inhibition mostly above about 28%, no sharp cut-off; inactive means mostly below about 43%; further: 0% is about no effect
CHX counter: counter-screen hit for Shiga toxin inhibitors, cycloheximide | 300,000 compounds, 12% hits | AID 2314 | max response, % | cell reporter, cycloheximide protein synthesis inhibition counterscreen; in the data active means max response mostly above about 13%, no sharp cut-off; inactive means mostly below about 14%; further: read at 38.3 µM for the half of the compounds with a filed dose; 0% is about no effect
Numbers without * were called inactive; u = inconclusive; x = not tested or not shown; + = active, no number; ! = a repeat was not active; [ ] = another dose, or the depositor's remark. Shown is part of a subset that was picked to be rich in hits.

SMILES	Lassa entry inh	MARV entry inh	AMA1-RON2 inh	Shiga inhibitor	CHX counter
Nc1nc(SCc2ccc(Cl)cc2Cl)n[nH]1	u	u	-0.4%	27.4	20.7*
Cc1ccc(-c2cc(NC(=O)C(C)Oc3ccc(C)c(C)c3)on2)cc1 (stereo not given)	6.8%[46.1 µM]	27.3%[46.1 µM]	x	x	x
Nc1n[nH]c(N)c1N=Nc1cccc(F)c1	0.9%	12.4%	14.5%	34.4*	15.9
Cc1cc(OCc2cc(C(=O)N(C)CC3CCOCC3)no2)cc(C)c1Cl	x	x	1.0%	46.1*	35.3*
CCCSc1nsc(NC(=O)CCC)n1	u	u	-4.6%	104.4*	36.6*
CC(C)OP(=O)(c1ccc(N(C)C)cc1)C(O)c1cccnc1 (stereo not given)	x	x	-6.0%	25.6	-0.8
Cc1cc(=O)n2nc(-c3ccccc3)sc2n1	23.0%	18.2%	-5.6%	61.0*	38.5*
O=C(NCCCCCCNC(=O)OC1CCS(=O)(=O)C1)OC1CCS(=O)(=O)C1 (stereo not given)	-8.1%	17.7%[46.1 µM]	6.6%	8.4	-4.5
COc1ccccc1Nc1nc(NCc2ccco2)c2ccccc2n1	-20.1%	u	-19.7%	31.7	24.0*
Cc1cc(-c2nnc(SCC(=O)Nc3ccccn3)o2)no1	-1.6%	u	86.6%	-6.8	0.4
COC(=O)c1cc(=O)nc2sc(-c3ccccc3)nn12	-10.7%	12.1%	-1.5%	-10.4	-2.9
CC1CCCN(C(=O)COC(=O)Cc2c(F)cccc2Cl)C1 (stereo not given)	u	-6.3%[46.1 µM]	-22.7%	67.2*	43.9*
Cc1cc(C)c(NC(=O)C2CCCCN2C)c(C)c1 (stereo not given)	12.5%	8.8%	7.5%	-12.4	4.8
COCCNC(=O)COc1ccc(Oc2ccccc2)cc1	u	17.5%	2.6%	27.6	2.7
Clc1ccc(OCc2cc(-c3ccccc3)no2)c(Cl)c1	11.2µM*	7.08µM*	7.4%	69.2*	40.3*
O=C(N/N=C/c1c(O)ccc2ccccc12)c1ccc(Br)o1	u	u	5.9%	-2.3	18.0*
CC(=O)Nc1ccc(NC(=O)COC(=O)c2ccc([N+](=O)[O-])o2)cc1	-18.1%	6.0%[46.1 µM]	9.3%	x	x
Cc1ccc(C)c(NC(=O)c2cc(-c3cc(C)ccc3O)n[nH]2)c1	u	7.0%	68.1%	75.9*	58.9*
COc1ccc(OC)c(-c2cc(C3CCN(c4cc(Cl)nc(N)n4)CC3)[nH]n2)c1	u	u	-21.5%	-14.0	-0.8
CCOC(=O)c1c(C)c(C(=O)NCc2cccnc2)c(C)n1C	-2.1%	0.7%	-0.7%	9.4	7.7
CCc1ccc(NC(=O)C(=O)NCC(c2cccnc2)N2CCN(Cc3ccccc3)CC2)cc1 (stereo not given)	0.7%[46.1 µM]	x	x	x	x
O=C(O)c1ccc(N=Cc2c(O)ccc3ccccc23)cc1	-2.6%[46.1 µM]	u	-10.1%	x	1.6
CCOc1ccccc1NC(=O)Nc1ccc(CC#N)cc1	x	x	27.0%	28.5	17.2*
Cn1nc(C(=O)NNC(=O)CCc2ccccc2Cl)c2ccccc2c1=O	24.7%[46.1 µM]	8.4%	99.6%	x	x
CNc1ccc2ncc(-c3ccccc3NC(C)=O)n2n1	x	x	-4.9%	x	x
SMILES	Lassa entry inh	MARV entry inh	AMA1-RON2 inh	Shiga inhibitor	CHX counter
COc1cccc(CNC(=O)c2cc(-c3cccs3)nc3ccccc23)c1	-9.2%[46.1 µM]	-12.2%[46.1 µM]	x	x	x
O=[N+]([O-])c1ccccc1-c1cc(-c2ccccc2O)n[nH]1	u	u	53.2%	69.1*	74.8*
O=C(Nc1ccc2ccccc2n1)c1ccc(Cl)cc1	u	u	-7.5%	67.3*	49.7*
C/C=C1\COC(C(=O)NC)(C(F)(F)F)C=C1C=C1CCCCC1 (stereo not given)	x	x	x	15.1	19.4
CCCNC(=O)c1ccc(COc2ccc(CCC)cc2OC)o1	6.31µM*	-0.3%[46.1 µM]	-5.8%	17.4	8.9
C(=NNC1=NCCN1)c1ccnc2ccccc12	x	x	-5.6%	x	x
CCCCOc1ccc(-c2nc(SCC(N)=O)n[nH]2)cc1	u	2.5%	-5.2%	47.7	33.7*
S=C(Nc1ccccc1)Nc1cccc(Cl)c1Cl	x	x	11.5%	-5.3	-2.0
CCOn1c(=O)c(-c2ccccc2)[n+]([O-])c2ccccc21	2.8%[46.1 µM]	u	-13.2%	-1.8	-2.0
Cc1ccc(N=Cc2c(O)n(C)c(=O)n(C)c2=O)cc1	x	x	1.4%	20.4	5.8
CC(NC(=O)CSc1nc2ccc(N)cc2s1)c1ccccc1 (stereo not given)	1.0%	4.8%[46.1 µM]	-2.7%	44.8	7.8
Cc1ccc(CCNC(=O)c2cc(-c3ccncc3)nc3ccccc23)cc1	x	x	-8.8%	9.0	-3.5
COc1ccc(-c2cc3nccc(-c4cc(Cl)c(C)cc4O)n3n2)cc1	-28.1%[46.1 µM]	-11.9%[46.1 µM]	x	x	x
Cn1nccc1C(=O)OCC(=O)Nc1nc(-c2ccccc2)cs1	3.0%	u	-10.5%	53.7	24.0*
CCOC(=O)Cn1c(=NC(=O)c2cccs2)sc2cc(C(=O)OC)ccc21	u	u	6.9%	72.2*	44.4*
N/C(=N\OC(=O)Cc1ccccc1)c1ccc(Br)cc1	6.2%	u	94.9%	104.0*	53.2*
CCOC(=O)c1c(C)[nH]c(C(=O)NCc2ccco2)c1C	x	x	x	52.7*	43.5*
CCOC(=O)C1(CCCc2ccccc2)CCN(C(=O)CN2CCOC2=O)CC1	x	x	2.9%	9.0	8.5
COc1ccc(C(=O)Nn2c(C)nc3ccccc3c2=O)c(OC)c1	x	x	-6.2%	-2.6	3.9
COc1ccccc1C(=O)Nc1ccc(Br)cc1C	x	u	-2.1%	62.7*	29.2*
Cc1cccc(Cn2c(=O)n(Cc3ccccc3)c(=O)c3sc4ccccc4c32)c1	-12.4%[46.1 µM]	-3.6%[46.1 µM]	x	x	x
CCOc1cc(N2CCOCC2)c(OCC)cc1NC(=O)c1ccccc1N1CCCC1=O	x	x	-5.5%	x	x
CCOc1ccc(-c2nnc(SCC(=O)N3CCCC3)o2)cc1	28.6%	15.2%[46.1 µM]	-11.6%	2.2	-1.3
Cc1oc(=O)c(NC(=O)c2ccc(Cl)cc2)cc1C(=O)c1ccccc1	23.1µM*	u	-0.5%	132.0*	65.2*
CC(=O)c1cccc(OCC(=O)N(C)CC(=O)NCc2ccco2)c1	x	x	-6.4%	x	x
SMILES	Lassa entry inh	MARV entry inh	AMA1-RON2 inh	Shiga inhibitor	CHX counter
O=c1c2sccc2nc(SCc2cc(=O)n3cc(Br)ccc3n2)n1Cc1ccccn1	-24.8%	u	10.5%	93.0*	26.4*
COc1ccc2[nH]c(C)c(C(=O)CN3C[C@@H](C)O[C@@H](C)C3)c2c1	x	-1.3%	x	x	x
CCc1cccc(NC(=O)CSc2nncn3c2cc2sccc23)c1	-4.8%[46.1 µM]	x	x	x	x
CCOc1ccccc1NC1=CC(=O)CC(c2ccccc2)C1 (stereo not given)	u	u	1.9%	-18.1	-4.8
CC1(C)CC(=O)C(C=NCc2ccc3c(c2)OCO3)=C(O)C1	-8.2%	u	1.9%	-3.5	+
CN(Cc1cnn(C)c1)C(=O)c1cc(COc2c(F)cccc2F)on1	-14.4%	-19.9%[46.1 µM]	14.6%	46.0	19.0*
COc1ccc(SCCCn2c(=O)c3c(ncn3C)n(C)c2=O)cc1	-6.4%[46.1 µM]	3.7%[46.1 µM]	-5.6%	-6.3	-3.7
CC1CN=C(N(C(=S)Nc2ccccc2)c2cccc(C(F)(F)F)c2)S1 (stereo not given)	10.2%	u	1.9%	32.9	14.5*
